According to PubChem BioAssay (NCI):
This is part of a sample that, as a whole, favours compounds with a hit. Of some 83,000 tested, about 20% had one in any assay.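 96-well plates, one dose, 48 hours. Percent growth reported; active if below 10.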 The source made the active and inactive calls.

Tested on: OVCAR-5 ovarian
Experiment: NCI-60 one-dose screen, 48 h (100 = growth as untreated, 0 = no growth, -100 = all killed)
Details: 10 µM unless noted

| SMILES | growth |
| --- | --- |
| COc1ccc(NC(=S)NNc2ccc(-c3ccc(OC)c(OC)c3)nn2)cc1 | 103% (inactive) |
| Cn1cc(-c2nnc(-c3cn(C)c4ncccc34)s2)c2ccccc21 | 90% (inactive) |
| Fc1cc2[nH]ncc2c2c3c(c(-c4cn[nH]c4C(F)(F)F)nc12)C1CCC3C1 (stereo not drawn) | -7.74% (active) |
| COc1ccc2nc3cc(Cl)ccc3c(Nc3ccc(O)cc3)c2c1 | 104% (inactive) |
| CCOC(=O)n1cc(C2=C(c3ccc(OC)c(OC)c3)COC2=O)c2ccccc21 | 50.1% (inactive) |
| C[n+]1c(-c2ccccc2)c2cc(N)ccc2c2ccccc21 | 107% (inactive) |
| Fc1cc2[nH]ncc2c2c3c(c(-c4cn[nH]c4)nc12)CCCC3 | 4.24% (active) |
| CCN(CC)c1ccc2cc(NC(=O)OCCNC(=O)CCNC(=O)[C@H](CC(C)C)NC(=O)C(C)(C)NC(=O)C(C)(C)NC(=O)[C@H](CC(C)C)NC(=O)CCNC(=O)C(C)(C)NC(=O)[C@H](CC(C)C)NC(=O)CCNC(=O)[C@@](C)(CC)NC(=O)[C@H](C)NC(=O)CCNC(=O)C(C)(C)NC(=O)[C@H](C)NC(=O)[C@@H]3CCCN3C(=O)[C@@](C)(CC)NC(=O)[C@H](Cc3ccccc3)NC(=O)C3CCCN3C(=O)C(C)(C)NC(=O)C3CCCN3C(=O)C(C)(C)NC(C)=O)c(=O)oc2c1 (stereo partly drawn) | -87.7% (active) |
| COc1cc(NCc2cn(-c3ccc(C(=O)O)cc3)nc2-c2ccc(C(=O)O)cc2)cc(OC)c1OC | 94.8% (inactive) |
| CC(C)CCSc1nc(N)nc2nc[nH]c12 | 107% (inactive) |

Tested on: OVCAR-4 ovarian
Experiment: as above
Details: 10 µM

| SMILES | growth |
| --- | --- |
| CC1=CC[C@@H]2C(C)(C)C(=O)CC[C@@]2(C)[C@@H]1COc1ccc2ccc(=O)oc2c1 | 23.1% (inactive) |
| COc1ccc(/C=C2\N=C(Nc3ccccc3)N(NC(=O)c3ccccn3)C2=O)cc1 | 90% (inactive) |
| COc1ncc(-c2ccc3nccc(C#CCCCCC(=O)NO)c3c2)cc1NS(=O)(=O)c1ccc(F)cc1F | 24.9% (inactive) |
| COc1ccc2c(c1)C(C)Cc1c(Cl)ncnc1N2C (stereo not drawn) | 7.09% (active) |
| CC[C@@H]1NC(=O)[C@@H]2CCCCN2C(=O)[C@@H]2CCCN2C(=O)[C@@H](NC(=O)[C@H](Cc2cc(F)cc(F)c2)NC(=O)Nc2ccc(C3CC3)cc2F)[C@H](C)OC(=O)[C@@H]2C[C@@H](C)CN2C1=O | 7.84% (active) |
| CCN(CC)c1cc(N)c(Cc2c(N)cc(N(CC)CC)cc2Cl)c(Cl)c1 | 23.8% (inactive) |
| O=C1COCCN1c1ccc(Nc2nc(Cl)nc(N3CCOCC3)n2)cc1 | 102% (inactive) |
| Cn1cc(-c2nnc(-c3cn(C)c4ncc(Br)cc34)s2)c2cc(Br)ccc21 | 93.8% (inactive) |
| Nc1ccc2c(c1)Cc1cc(NC(=O)C(F)(F)F)ccc1-2 | 109% (inactive) |
| COc1ccc(-c2cc(-c3ccc(Cl)cc3)nc(NCCCCNc3ccnc4cc(Cl)ccc34)n2)cc1 | 73.3% (inactive) |
| C#C[C@]1(O)CC[C@H]2[C@@H]3CC=C4c5nc(Nc6ccc(OC)cc6OC)sc5CC[C@]4(C)[C@H]3CC[C@@]21C | 44.7% (inactive) |
| CNC(=O)c1cc(Oc2ccc3nc(NC(=O)c4ccc5ncccc5c4)sc3c2)ccn1 | 87.4% (inactive) |
| COc1ncc(-c2ccc3nccc(C#CCCCCC(=O)O)c3c2)cc1NS(=O)(=O)c1ccc(F)cc1F | 50.3% (inactive) |
| CCc1ccc(C2=C/C(=C/c3ccccc3)C(=O)N2CCc2ccc(S(N)(=O)=O)cc2)cc1 | 103% (inactive) |
| Cc1ccc(-c2cn(C/C=C3\C=CN(S(=O)(=O)c4ccccc4)CC3)nn2)cc1 | 74.2% (inactive) |
| CCN1c2ccccc2C(Cl)(c2ccc(N(C)C)cc2)c2ccccc21 | 75.2% (inactive) |
| COc1ccc(-c2ccc(NNC(=O)c3ccc(F)cc3)nn2)cc1OC | 81.8% (inactive) |
| c1ccc(-c2nnc(-c3c[nH]c4ncccc34)s2)cc1 | 89.4% (inactive) |
| COc1c(B(O)O)cccc1-c1nc2ccc3[nH]ncc3c2c2c1CCC2 | 80.7% (inactive) |

| SMILES | growth |
| --- | --- |
| O=C1/C(=C\c2cccn2Cc2ccccc2)c2ccccc2N1c1c(Cl)cccc1Cl | -2.5% (active) |
| CN(C)c1ccc(-c2ccc(-c3ccc(C(=N)N)cc3)s2)cc1 | 8.97% (active) |
| CC(C)(C)c1cc(C(=O)Nc2ccc(C(=O)NCCN)cc2)cc(C(C)(C)C)c1 | 62.3% (inactive) |
| CC1=CC[C@@H]2C(C)(C)[C@@H](O)CC[C@@]2(C)[C@@H]1COc1ccc2ccc(=O)oc2c1 | 31% (inactive) |
| CCn1cc(-c2cc(-c3ccc(Cl)cc3)nc(N)n2)c(-c2ccc(Br)cc2)n1 | 82.2% (inactive) |
| COc1cc(-c2cc(-c3ccc(Nc4ncnc5cc(Cl)ccc45)cc3)nc(N3CCCCC3)n2)cc(OC)c1OC | 106% (inactive) |
| Cn1cc(-c2nnc(-c3ccccc3)s2)c2cc(Br)cnc21 | 68% (inactive) |
| CC(=O)Nc1ccc2nc3ccc(NC(C)=O)cc3[n+](-c3ccccc3)c2c1 | 86% (inactive) |
| Cc1cccc(C[C@H](NC(=O)Nc2ccc(Cl)cc2F)C(=O)N[C@@H]2C(=O)N3C[C@H](O)C[C@H]3C(=O)N3CCCC[C@H]3C(=O)N[C@@H](C)C(=O)N3C[C@H](C)C[C@H]3C(=O)O[C@H]2C)c1 | 7.83% (active) |
| COc1ccc(NC(=S)NNc2ccc(-c3ccc(OC)c(OC)c3)nn2)cc1 | 100% (inactive) |
| Cn1cc(-c2nnc(-c3cn(C)c4ncccc34)s2)c2ccccc21 | 81% (inactive) |
| Fc1cc2[nH]ncc2c2c3c(c(-c4cn[nH]c4C(F)(F)F)nc12)C1CCC3C1 (stereo not drawn) | 35% (inactive) |
| COc1ccc2nc3cc(Cl)ccc3c(Nc3ccc(O)cc3)c2c1 | 90.4% (inactive) |
| CCOC(=O)n1cc(C2=C(c3ccc(OC)c(OC)c3)COC2=O)c2ccccc21 | 35.3% (inactive) |
| C[n+]1c(-c2ccccc2)c2cc(N)ccc2c2ccccc21 | 29.8% (inactive) |
| Fc1cc2[nH]ncc2c2c3c(c(-c4cn[nH]c4)nc12)CCCC3 | 16.1% (inactive) |
| CCN(CC)c1ccc2cc(NC(=O)OCCNC(=O)CCNC(=O)[C@H](CC(C)C)NC(=O)C(C)(C)NC(=O)C(C)(C)NC(=O)[C@H](CC(C)C)NC(=O)CCNC(=O)C(C)(C)NC(=O)[C@H](CC(C)C)NC(=O)CCNC(=O)[C@@](C)(CC)NC(=O)[C@H](C)NC(=O)CCNC(=O)C(C)(C)NC(=O)[C@H](C)NC(=O)[C@@H]3CCCN3C(=O)[C@@](C)(CC)NC(=O)[C@H](Cc3ccccc3)NC(=O)C3CCCN3C(=O)C(C)(C)NC(=O)C3CCCN3C(=O)C(C)(C)NC(C)=O)c(=O)oc2c1 (stereo partly drawn) | -94.9% (active) |
| COc1cc(NCc2cn(-c3ccc(C(=O)O)cc3)nc2-c2ccc(C(=O)O)cc2)cc(OC)c1OC | 94.4% (inactive) |
| CC(C)CCSc1nc(N)nc2nc[nH]c12 | 112% (inactive) |
